About 14,000 (4.5%) of roughly 310,000 compounds showed an effect of 50% or more. Effects have a minus sign here. This excerpt belongs to a sample that is enriched for strong results.
Target: human ether-à-go-go-related gene (hERG) potassium channel (human, UniProt Q12809)
Assay: primary screen, population patch clamp on CHO cells stably expressing hERG; higher = less effect of the substance
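Further: peak tail current of the secondary pulse compared with the same well before compound.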

human ether-à-go-go-related gene (hERG) potassium channel, sequence (Q12809 whole entry, looked up): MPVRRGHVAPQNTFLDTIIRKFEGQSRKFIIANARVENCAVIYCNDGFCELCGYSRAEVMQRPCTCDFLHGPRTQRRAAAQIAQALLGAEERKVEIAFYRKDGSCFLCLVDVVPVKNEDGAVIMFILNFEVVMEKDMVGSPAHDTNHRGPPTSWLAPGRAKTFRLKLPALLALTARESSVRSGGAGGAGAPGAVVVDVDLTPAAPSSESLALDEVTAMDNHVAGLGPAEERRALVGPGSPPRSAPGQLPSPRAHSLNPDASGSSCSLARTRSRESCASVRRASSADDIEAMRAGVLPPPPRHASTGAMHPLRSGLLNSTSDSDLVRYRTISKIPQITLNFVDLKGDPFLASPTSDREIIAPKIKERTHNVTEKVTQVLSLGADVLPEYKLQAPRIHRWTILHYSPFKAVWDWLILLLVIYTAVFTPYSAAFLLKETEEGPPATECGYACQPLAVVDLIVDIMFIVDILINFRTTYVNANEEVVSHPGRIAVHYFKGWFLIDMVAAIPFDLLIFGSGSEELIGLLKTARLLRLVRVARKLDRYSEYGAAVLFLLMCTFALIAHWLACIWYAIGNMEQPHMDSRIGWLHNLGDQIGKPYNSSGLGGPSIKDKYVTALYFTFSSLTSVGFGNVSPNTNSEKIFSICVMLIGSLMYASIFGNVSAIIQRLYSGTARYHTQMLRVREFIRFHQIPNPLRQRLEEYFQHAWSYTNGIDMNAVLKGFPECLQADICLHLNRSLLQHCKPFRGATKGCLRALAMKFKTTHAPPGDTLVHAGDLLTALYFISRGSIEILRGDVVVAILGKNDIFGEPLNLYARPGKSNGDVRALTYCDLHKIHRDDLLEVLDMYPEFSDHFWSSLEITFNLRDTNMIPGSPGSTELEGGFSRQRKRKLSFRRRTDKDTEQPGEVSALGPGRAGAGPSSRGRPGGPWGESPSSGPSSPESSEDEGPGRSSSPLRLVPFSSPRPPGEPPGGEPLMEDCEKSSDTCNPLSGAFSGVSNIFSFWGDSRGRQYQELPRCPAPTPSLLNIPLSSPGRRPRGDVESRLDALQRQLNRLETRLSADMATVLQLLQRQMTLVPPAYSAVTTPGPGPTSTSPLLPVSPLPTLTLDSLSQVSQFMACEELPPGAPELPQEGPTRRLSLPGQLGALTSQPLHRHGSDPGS

SMILES	hERG current change (%, negative = inhibition) at 10uM
CCN(CC(=O)NCc1ccc(F)cc1)C(=O)c1oc2ccccc2c1C	-43.9%
COc1ccc(CCN(C)C(=O)C2CCN(Cc3cccc(OC)c3OC)CC2)cc1OC.O=C(O)C(=O)O	-3.13%
CCC1Sc2ccccc2N(CC(=O)NC2CC2)C1=O (stereo not drawn)	7.59%
COCCCN1CN=C(NS(=O)(=O)c2ccc(C)cc2)NC1	13.3%
CCc1cc2c(SCC(=O)N(C)C3CCS(=O)(=O)C3)ncnc2s1 (stereo not drawn)	-20.1%
O=C(O)CCN1C(=O)c2ccc(Oc3ccc([N+](=O)[O-])cc3)cc2C1=O	4.85%
CCOCCCNC(=O)CN1CCN(S(=O)(=O)c2ccc3c(c2)CCC3)CC1	3.99%
O=C(CN1CCCCC1)Nc1c2c(nc3ccccc13)N(c1ccccc1)CC2.O=C(O)C(=O)O	3.12%
COc1ccc(-n2c(CN3CCC(C)CC3)nc3ccc([N+](=O)[O-])cc3c2=O)c(OC)c1	4.93%
CCOc1[nH]n(-c2ccccc2)c(=O)c1C=NCc1ccncc1	-50%
Cc1cc(OCC(=O)NC2CCN(Cc3ccccc3)CC2)c2c(C)c(C)c(=O)oc2c1	-22.4%
Cc1cn(-c2ccc(Br)cc2)[nH]c1=O	8.3%
CCc1noc(C)c1C(=O)NNC(=O)c1ccccc1F	21%
CCN(CC(=O)NCc1ccc(Cl)cc1)C(=O)/C=C/c1ccccc1	-46%
CCOc1ccc(NC(=O)CSc2nc(=O)n(CCCN3CCOCC3)c3c2CCC3)cc1	-24.1%
Cc1ccc(OCC(O)Cn2c(N3CCOCC3)nc3c2c(=O)[nH]c(=O)n3C)cc1 (stereo not drawn)	-16.1%
CCS(=O)(=O)c1ccc2oc(Nc3cccc(OC)c3)nc2c1	9.78%
COc1ccccc1NS(=O)(=O)c1cccc(N=C2N=C(N)c3ccccc32)c1	11.7%
COc1ccc(C(=O)C2CCN(C(=O)c3ccc(OC)cc3)CC2)cc1	-77.1%
OCCN1CCN(c2nc(-c3ccccc3)c3cc(Cl)ccc3n2)CC1	-26.2%

SMILES	hERG current change (%, negative = inhibition) at 10uM
COc1ccc(OC)c(Nc2ccc(Nc3cc(OC)ccc3OC)nn2)c1	-2.07%
CCOC(=O)C1(Cc2ccc(Cl)cc2)CCN(C(=O)c2ccoc2)CC1	-49.4%
CC1(OC(=O)CCc2ccccc2)C(=O)C=C2C=C(c3ccc(C#N)cc3)N(CC3CC3)C=C2C1=O (stereo not drawn)	-44.6%
O=C(COC(=O)C1(c2ccc(Cl)cc2)CCCC1)N1CCc2ccccc21	-1.16%
CCn1cc(C(=O)NCCCN2CC(C)CC(C)C2)c(=O)c2cc(S(=O)(=O)N(C)C3CCCCC3)ccc21 (stereo not drawn)	-84.3%
Cc1cc2cc(CNC(=O)Cc3ccc([N+](=O)[O-])cc3)ccc2[nH]1	-50.7%
CCCNC(=O)C1CCN(c2nc(C)cc(C)n2)CC1	0.749%
COc1ccc(CNc2nc3nc(C)c(Cl)c(C)n3n2)cc1	2.05%
CCOc1ccc(C(=O)NN2C(=O)C3C4C=CC(O4)C3C2=O)cc1 (stereo not drawn)	-14%
COc1ccc(N2CCN(C3CCCN(C(=O)CSC)C3)CC2)cc1 (stereo not drawn)	3.1%
CCCOC(=O)CC1C(=O)NCCN1Cc1ccc(F)cc1 (stereo not drawn)	3.35%
Cc1cccc(C)c1NC(=O)CCc1nnc2ccc(N3CCCC3)nn12	10.3%
O=C(Cc1ccc(Br)cc1)N1CCN(C(=O)c2ccco2)CC1	-32.3%
O=C(CNS(=O)(=O)c1ccc(Br)s1)N1CCCC1	22%
COc1cc(CN2CCN(CCCc3ccccc3)CC2CCO)cc(OC)c1 (stereo not drawn)	-71.1%
Cc1ccc(SCC(=O)c2cc(C)c(O)c(C)c2)cc1	-3.19%
COc1ccc(CNS(=O)(=O)c2ccc(-n3cnnn3)c(C)c2)cc1	-15.3%
COc1cc(O)c(C(CCN2CCCC(C)C2)c2ccc3c(c2)OCO3)c(OC)c1 (stereo not drawn)	-77.5%
CCCS(=O)(=O)N1CCN(S(=O)(=O)c2ccc(F)cc2)CC1	10.6%
COc1ccc(-c2nc(C)ncc2-c2csc(C)n2)c(O)c1	11%

SMILES	hERG current change (%, negative = inhibition) at 10uM
CCCN(CCC)Cc1c(C(=O)N/N=C/c2ccncc2)nnn1-c1nonc1N	-64.1%
O=S(=O)(c1ccc(Cl)cc1)c1nc(-c2ccccc2F)oc1NCCN1CCOCC1	-67%
Cn1c(-c2cccc3ccccc23)n[nH]c1=S	21.9%
COC(=O)CCC(=O)OC1(C)C(=O)C2=CN(CCCOC(C)C)C(c3ccc(OC)cc3)=CC2=C(Br)C1=O (stereo not drawn)	-22.7%
CCN(CC)S(=O)(=O)c1ccc2c(c1)nc(SCC(=O)NC1CC1)n2-c1ccccc1OC	-56.2%
CC(C)CSC1=NSC2=NC(=O)/C(=C\c3cccs3)C(=N)N12	20.2%
Cc1ncoc1C(=O)N1CCCC(C(=O)c2ccc3c4c(cccc24)CC3)C1 (stereo not drawn)	-15.5%
COC(=O)C1=C(c2ccc(Cl)c(C(F)(F)F)c2)C[C@@H]2CC[C@H]1N2C(=O)NCc1ccc2c(c1)OCO2	-12.9%
Fc1ccccc1N1CCN(Cc2c(F)cccc2F)CC1	7.89%
COc1ccc(CN2CCC(CO)(CCOc3ccccc3)CC2)c(OC)c1C	-83.5%
CCN(CC)CCCNC(=O)COc1ccc2oc3c(c2c1)CCCC3.Cl	-45.7%
Cc1cc2cc3c(cc2nc1SCc1ccccn1)OCCO3	5.43%
CC(C)(C)c1csc(NC(=O)c2cccs2)n1	-16.3%
CCCCN(C)C(=O)C1CCN(Cc2ccc(OCc3ccccc3)cc2)CC1.O=C(O)C(=O)O	-73.4%
NC(=O)c1nsc(C(=O)N(c2ccc3c(c2)OCO3)C(C(=O)NCC2CCCO2)c2ccc(F)cc2)c1N (stereo not drawn)	-8.25%
c1ccc(CSc2nnc(-c3cccs3)n2Cc2ccco2)cc1	-46.8%
O=C(NC1CCN(S(=O)(=O)c2ccc(Cl)cc2)CC1)c1cccnc1	0.584%
Cc1ccc2nc(/C(C#N)=C\c3ccc(Oc4ccc(C(F)(F)F)cc4[N+](=O)[O-])cc3)[nH]c2c1	20.8%
Cc1ccc(NC(/C=C/N(C)C)=C/C(=O)C(F)(F)F)c(C)c1	-56.7%
COc1ccc(CCNC(=O)Cn2cccc2C(=O)c2ccccc2C)cc1OC	-16.3%

Source: publication PMC4336329 (PLoS ONE, 2015)
